{
  "source": "the supplement of paper PMC11732987",
  "about": "“Enantioselective OTUD7B fragment discovery through chemoproteomics screening and high-throughput optimisation” (Communications Chemistry, 2025)",
  "test_in_all_cases": "log2 ratio of Biotin-Ahx-Ub-VS probe labelling (fragment/DMSO); higher = less target engagement (more negative = stronger competition), active = hit call of the paper (q ≤ 0.05, log2 ratio ≤ -1)",
  "conditions_in_all_cases": "compound concentration: 200 uM; treatment time: 3 h",
  "key": {"OTUD6B": {"molecular_target": "T1, OTUD6B (UniProt Q8N6M0)", "T1 sequence (whole entry)": "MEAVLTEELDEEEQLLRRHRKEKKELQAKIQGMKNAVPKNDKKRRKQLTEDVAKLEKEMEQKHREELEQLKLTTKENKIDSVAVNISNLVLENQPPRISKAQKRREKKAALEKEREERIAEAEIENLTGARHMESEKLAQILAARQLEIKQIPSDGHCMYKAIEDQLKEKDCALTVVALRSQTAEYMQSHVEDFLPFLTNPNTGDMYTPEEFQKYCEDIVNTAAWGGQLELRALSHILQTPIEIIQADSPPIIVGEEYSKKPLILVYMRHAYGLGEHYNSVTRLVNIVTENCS", "method_in_brief": "(§1)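 Fragment (200 µM) or vehicle was incubated for 3 h with triplicate HEK293T lysate samples of 495 µg, which were then treated with Biotin-Ahx-Ub-VS at 0.5 µM final for 1 h. Labelled DUBs were enriched on NeutrAvidin, digested with LysC and trypsin, and analysed by diaPASEF LC-MS/MS. Values are average log2 fragment/vehicle ratios from an unpaired t-test on global-median-normalised Spectronaut label-free quantities, using proteins with ≥2 unique peptides.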"}, "OTUD7B": {"molecular_target": "T2, OTUD7B (UniProt Q6GQQ9)", "T2 sequence (whole entry)": "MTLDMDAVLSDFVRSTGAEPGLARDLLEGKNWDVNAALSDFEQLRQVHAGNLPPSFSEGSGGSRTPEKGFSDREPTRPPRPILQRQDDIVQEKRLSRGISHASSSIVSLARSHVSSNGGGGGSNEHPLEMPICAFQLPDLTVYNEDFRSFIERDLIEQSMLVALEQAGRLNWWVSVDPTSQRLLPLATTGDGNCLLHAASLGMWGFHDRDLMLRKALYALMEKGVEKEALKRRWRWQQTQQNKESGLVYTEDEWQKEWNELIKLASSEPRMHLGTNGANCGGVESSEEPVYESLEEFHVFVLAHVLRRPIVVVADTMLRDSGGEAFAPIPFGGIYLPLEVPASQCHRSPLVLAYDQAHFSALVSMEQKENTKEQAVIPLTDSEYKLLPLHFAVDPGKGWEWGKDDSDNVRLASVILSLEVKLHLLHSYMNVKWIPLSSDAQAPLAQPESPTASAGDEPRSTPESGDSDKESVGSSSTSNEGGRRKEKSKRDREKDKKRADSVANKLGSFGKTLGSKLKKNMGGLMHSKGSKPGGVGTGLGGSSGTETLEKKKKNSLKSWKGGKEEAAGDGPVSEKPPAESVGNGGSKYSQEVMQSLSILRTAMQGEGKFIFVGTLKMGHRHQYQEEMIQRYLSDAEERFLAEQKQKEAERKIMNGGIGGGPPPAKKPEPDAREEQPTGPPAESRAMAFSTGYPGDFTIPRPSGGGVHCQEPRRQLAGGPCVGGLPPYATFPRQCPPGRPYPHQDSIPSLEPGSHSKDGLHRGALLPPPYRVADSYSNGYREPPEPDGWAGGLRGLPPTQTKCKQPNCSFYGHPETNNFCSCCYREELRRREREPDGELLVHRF", "method_in_brief": "as §1"}, "PRPF8": {"molecular_target": "PRPF8 (UniProt Q6P2Q9)", "method_in_brief": "as §1"}, "PSMD7": {"molecular_target": "T3, PSMD7 (UniProt P51665)", "T3 sequence (whole entry)": "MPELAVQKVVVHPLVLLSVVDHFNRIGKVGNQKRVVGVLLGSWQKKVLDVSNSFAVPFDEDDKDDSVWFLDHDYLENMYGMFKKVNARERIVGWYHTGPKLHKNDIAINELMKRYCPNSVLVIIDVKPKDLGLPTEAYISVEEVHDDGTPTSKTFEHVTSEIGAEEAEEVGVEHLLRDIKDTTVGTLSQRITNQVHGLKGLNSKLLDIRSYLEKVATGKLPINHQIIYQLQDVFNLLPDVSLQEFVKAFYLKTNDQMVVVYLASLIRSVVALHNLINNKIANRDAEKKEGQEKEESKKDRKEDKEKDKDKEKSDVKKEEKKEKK", "method_in_brief": "as §1"}, "UCHL1": {"molecular_target": "UCHL1 (UniProt P09936)", "sequence (P09936 whole entry, looked up)": "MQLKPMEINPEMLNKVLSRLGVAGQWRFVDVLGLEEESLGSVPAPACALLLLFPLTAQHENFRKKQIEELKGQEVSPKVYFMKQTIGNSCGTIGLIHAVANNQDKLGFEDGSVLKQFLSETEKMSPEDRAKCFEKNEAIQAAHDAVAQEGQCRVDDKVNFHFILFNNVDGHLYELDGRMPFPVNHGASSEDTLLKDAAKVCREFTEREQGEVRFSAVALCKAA", "method_in_brief": "as §1"}, "UCHL3": {"molecular_target": "T4, UCHL3 (UniProt P15374)", "T4 sequence (whole entry)": "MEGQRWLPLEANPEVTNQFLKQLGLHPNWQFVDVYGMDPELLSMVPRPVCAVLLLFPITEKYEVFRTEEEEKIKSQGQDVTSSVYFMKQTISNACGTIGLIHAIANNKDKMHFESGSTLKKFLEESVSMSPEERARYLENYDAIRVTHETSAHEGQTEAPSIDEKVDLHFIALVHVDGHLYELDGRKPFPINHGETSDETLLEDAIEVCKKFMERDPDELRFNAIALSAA", "method_in_brief": "as §1"}, "UCHL5": {"molecular_target": "T5, UCHL5 (UniProt Q9Y5K5)", "T5 sequence (whole entry)": "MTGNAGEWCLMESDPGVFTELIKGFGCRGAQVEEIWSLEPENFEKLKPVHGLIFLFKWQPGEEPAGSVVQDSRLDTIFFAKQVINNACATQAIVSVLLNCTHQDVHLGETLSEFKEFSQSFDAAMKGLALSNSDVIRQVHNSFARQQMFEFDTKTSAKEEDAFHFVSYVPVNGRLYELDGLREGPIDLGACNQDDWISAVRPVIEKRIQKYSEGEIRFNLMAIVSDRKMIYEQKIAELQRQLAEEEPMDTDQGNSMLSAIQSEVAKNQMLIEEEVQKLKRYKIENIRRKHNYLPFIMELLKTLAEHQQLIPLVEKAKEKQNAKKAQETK", "method_in_brief": "as §1"}, "USP10": {"molecular_target": "USP10 (UniProt Q14694)", "sequence (Q14694 whole entry)": "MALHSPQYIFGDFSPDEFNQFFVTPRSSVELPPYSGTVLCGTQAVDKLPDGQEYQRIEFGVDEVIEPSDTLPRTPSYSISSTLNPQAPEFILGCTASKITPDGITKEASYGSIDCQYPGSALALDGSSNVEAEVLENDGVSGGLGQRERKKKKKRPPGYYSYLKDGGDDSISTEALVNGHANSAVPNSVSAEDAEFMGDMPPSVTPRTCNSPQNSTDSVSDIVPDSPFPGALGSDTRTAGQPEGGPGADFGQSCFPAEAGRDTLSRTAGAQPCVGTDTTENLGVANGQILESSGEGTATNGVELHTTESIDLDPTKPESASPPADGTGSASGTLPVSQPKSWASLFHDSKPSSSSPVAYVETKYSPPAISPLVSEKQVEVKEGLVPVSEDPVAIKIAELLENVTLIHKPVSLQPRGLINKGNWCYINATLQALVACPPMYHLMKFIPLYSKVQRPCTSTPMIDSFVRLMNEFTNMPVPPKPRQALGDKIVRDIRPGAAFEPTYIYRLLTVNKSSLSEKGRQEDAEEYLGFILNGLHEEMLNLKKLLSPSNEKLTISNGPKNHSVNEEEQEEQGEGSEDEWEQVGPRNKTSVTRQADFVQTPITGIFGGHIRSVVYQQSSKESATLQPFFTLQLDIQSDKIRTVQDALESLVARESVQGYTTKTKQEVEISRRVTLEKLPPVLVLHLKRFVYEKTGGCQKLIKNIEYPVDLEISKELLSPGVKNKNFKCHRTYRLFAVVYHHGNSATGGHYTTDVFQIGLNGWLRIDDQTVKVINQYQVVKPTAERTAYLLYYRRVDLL", "method_in_brief": "as §1"}, "USP15": {"molecular_target": "T6, USP15 (UniProt Q9Y4E8)", "T6 sequence (whole entry)": "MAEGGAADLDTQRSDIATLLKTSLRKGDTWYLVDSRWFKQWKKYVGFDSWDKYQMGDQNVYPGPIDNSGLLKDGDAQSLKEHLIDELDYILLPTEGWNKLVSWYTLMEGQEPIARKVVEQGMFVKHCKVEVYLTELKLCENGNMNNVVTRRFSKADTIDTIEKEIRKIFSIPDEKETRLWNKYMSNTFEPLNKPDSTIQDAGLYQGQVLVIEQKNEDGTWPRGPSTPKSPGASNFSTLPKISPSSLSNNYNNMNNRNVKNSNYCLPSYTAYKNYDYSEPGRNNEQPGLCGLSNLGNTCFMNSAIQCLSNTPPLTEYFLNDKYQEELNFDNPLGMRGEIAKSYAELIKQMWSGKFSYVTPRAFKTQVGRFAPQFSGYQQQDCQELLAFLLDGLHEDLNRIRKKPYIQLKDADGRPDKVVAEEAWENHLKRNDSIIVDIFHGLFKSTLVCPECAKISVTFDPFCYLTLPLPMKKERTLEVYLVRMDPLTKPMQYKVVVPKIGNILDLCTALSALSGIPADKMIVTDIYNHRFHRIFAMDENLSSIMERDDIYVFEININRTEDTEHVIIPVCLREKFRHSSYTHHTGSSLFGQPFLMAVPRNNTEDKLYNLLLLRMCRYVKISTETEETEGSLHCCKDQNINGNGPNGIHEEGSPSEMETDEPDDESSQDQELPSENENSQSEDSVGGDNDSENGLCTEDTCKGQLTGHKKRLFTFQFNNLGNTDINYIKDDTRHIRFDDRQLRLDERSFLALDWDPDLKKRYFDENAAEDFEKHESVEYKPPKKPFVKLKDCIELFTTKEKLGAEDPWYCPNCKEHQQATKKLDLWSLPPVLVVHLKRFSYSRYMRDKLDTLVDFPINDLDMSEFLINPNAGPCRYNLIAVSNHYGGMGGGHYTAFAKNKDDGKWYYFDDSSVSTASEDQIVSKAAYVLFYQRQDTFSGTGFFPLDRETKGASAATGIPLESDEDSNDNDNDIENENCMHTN", "method_in_brief": "as §1"}, "USP16": {"molecular_target": "USP16 (UniProt Q9Y5T5)", "sequence (Q9Y5T5 whole entry, looked up)": "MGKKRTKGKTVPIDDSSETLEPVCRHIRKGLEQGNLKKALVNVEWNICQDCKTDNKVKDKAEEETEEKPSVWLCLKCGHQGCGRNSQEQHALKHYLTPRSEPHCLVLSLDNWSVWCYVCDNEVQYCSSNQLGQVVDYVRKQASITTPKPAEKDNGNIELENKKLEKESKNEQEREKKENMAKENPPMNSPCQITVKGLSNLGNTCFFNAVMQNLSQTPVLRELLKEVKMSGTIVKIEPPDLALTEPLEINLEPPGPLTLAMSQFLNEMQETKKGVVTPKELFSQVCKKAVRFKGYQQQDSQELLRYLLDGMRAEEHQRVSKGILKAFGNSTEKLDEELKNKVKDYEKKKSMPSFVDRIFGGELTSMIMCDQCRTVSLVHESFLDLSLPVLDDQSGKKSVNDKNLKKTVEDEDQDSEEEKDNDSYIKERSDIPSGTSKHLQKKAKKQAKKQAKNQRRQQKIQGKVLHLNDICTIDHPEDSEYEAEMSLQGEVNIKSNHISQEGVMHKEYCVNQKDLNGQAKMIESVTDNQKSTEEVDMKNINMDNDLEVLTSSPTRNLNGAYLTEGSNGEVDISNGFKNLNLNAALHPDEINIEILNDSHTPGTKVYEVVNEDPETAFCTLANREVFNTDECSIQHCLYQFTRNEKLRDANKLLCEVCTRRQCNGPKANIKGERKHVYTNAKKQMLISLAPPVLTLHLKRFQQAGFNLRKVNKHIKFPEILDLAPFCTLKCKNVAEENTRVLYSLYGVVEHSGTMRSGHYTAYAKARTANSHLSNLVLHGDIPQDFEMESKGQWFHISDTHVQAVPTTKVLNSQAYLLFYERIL", "method_in_brief": "as §1"}},
  "note": "Values without a mark were called inactive.",
  "data": [
    {"smiles": "O=C(CCl)NCC1(c2ccccc2)CC1", "values": [
      {"measurement": "log2 ratio of Biotin-Ahx-Ub-VS probe labelling", "setting": "OTUD6B", "result": -0.042},
      {"measurement": "log2 ratio of Biotin-Ahx-Ub-VS probe labelling", "setting": "OTUD7B", "result": -0.82},
      {"measurement": "log2 ratio of Biotin-Ahx-Ub-VS probe labelling", "setting": "PRPF8", "result": -0.155},
      {"measurement": "log2 ratio of Biotin-Ahx-Ub-VS probe labelling", "setting": "PSMD7", "result": -0.151},
      {"measurement": "log2 ratio of Biotin-Ahx-Ub-VS probe labelling", "setting": "UCHL1", "result": "-1.22 (active)"},
      {"measurement": "log2 ratio of Biotin-Ahx-Ub-VS probe labelling", "setting": "UCHL3", "result": 0.255},
      {"measurement": "log2 ratio of Biotin-Ahx-Ub-VS probe labelling", "setting": "UCHL5", "result": -0.245},
      {"measurement": "log2 ratio of Biotin-Ahx-Ub-VS probe labelling", "setting": "USP10", "result": 0.00549},
      {"measurement": "log2 ratio of Biotin-Ahx-Ub-VS probe labelling", "setting": "USP15", "result": -0.107},
      {"measurement": "log2 ratio of Biotin-Ahx-Ub-VS probe labelling", "setting": "USP16", "result": 0.0406}
    ]}
  ]
}
